Several values for one entry are separate records, joined by “and”; a condition that tells them apart may be missing. Identical values can stand only once. Records with an inconclusive call do not appear. Some structures have more than one record in an assay (separate samples or runs), and their calls can disagree. Activity calls are given as the source filed them. How the source made its calls, unless noted: active means hit-call score of the fitted dose curve at least 0.9, where 1 is the maximum; inactive means score below 0.9.
Tests used:
[1] = biological target: Retinoic acid receptor RXR-alpha (Homo sapiens) (UniProt P19793); assay: ATG_RXRa_TRANS: Attagene TRANS-FACTORIAL HepG2 Assay for human Retinoid X Receptor alpha (RXRa) (AID 2283012; active means hit-call score of the fitted dose curve at least 0.9, where 1 is the maximum)
Method in brief: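 HepG2 cells transiently transfected with multiplexed GAL4-UAS reporter units and chimeric NR-GAL4 fusions, dosed 24 h. Reporter mRNA measured by RT-PCR, FAM labelling, HpaI digestion and capillary electrophoresis; gain-of-signal fitted relative to DMSO baseline.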

[2] = biological target: human Retinoid X Receptor beta (RXRb), RXRB (gene 6257) (UniProt P28702); assay: ATG_RXRb_TRANS: Attagene TRANS-FACTORIAL HepG2 Assay for human Retinoid X Receptor beta (RXRb) (AID 2283013; active means hit-call score of the fitted dose curve at least 0.9, where 1 is the maximum)
Method in brief: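 HepG2 cells transiently transfected with multiplexed reporter units driven by GAL4-UAS and exogenous chimeric NR-Gal4 proteins; treated 24 h. Reporter mRNA measured by RT-PCR, 6-FAM labelling and capillary electrophoresis; gain-of-signal fitted versus DMSO baseline.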

[3] = biological target: human Thyroid Receptor alpha (THRa1), THRA (gene 7067) (UniProt P10827); assay: ATG_THRa1_TRANS: Attagene TRANS-FACTORIAL HepG2 Assay for human Thyroid Receptor alpha (THRa1) (AID 2283014; active means hit-call score of the fitted dose curve at least 0.9, where 1 is the maximum)
Method in brief: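 Transcripts from GAL4-UAS-driven reporters, measured after 24 h compound exposure by RT-PCR plus capillary electrophoresis of 6-FAM-labeled fragments, were fitted for gain of signal relative to DMSO. Cells: transiently transfected HepG2 expressing NR-Gal4 chimeras.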

[4] = read-out: E-selectin (Homo sapiens) (UniProt P16581); assay: BSK_3C_Eselectin: BioMAP Diversity Plus: 3C Assay for Eselectin Biomarker Activity (AID 2283015); settings: primary human endothelial cells (HUVEC); actives raise or lower the signal
Method in brief: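 E-selectin ELISA readout, fitted bidirectionally relative to DMSO, taken 24 h post-dosing in HUVEC cultures of the 3C system. Overt cytotoxicity tracked with sulforhodamine B staining of parallel wells.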

[5] = read-out: Interleukin-1 alpha (IL1a), IL1A (gene 3552); assay: BSK_BE3C_IL1a: BioMAP Diversity Plus: BE3C Assay for Interleukin-1 alpha (IL1a) Biomarker Activity (AID 2283016); settings: primary human bronchial epithelial cells; actives raise or lower the signal
Method in brief: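 Human primary bronchial epithelial cells (BE3C system) were dosed with compound and IL-1a measured by ELISA 24 h later. Activity was fitted bidirectionally against DMSO baseline; cytotoxicity was tracked in parallel cultures by SRB total-protein staining.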

[6] = read-out: Monocyte Chemoattractant Protein-1 (MCP1), CCL2 (gene 6347); assay: BSK_3C_MCP1: BioMAP Diversity Plus: 3C Assay for Monocyte Chemoattractant Protein-1 (MCP1) Biomarker Activity (AID 2283017); settings: primary human endothelial cells (HUVEC); actives raise or lower the signal
Method in brief: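 MCP-1 was measured by ELISA 24 h after dosing in primary HUVEC 3C cultures and fitted in both directions relative to DMSO; cytotoxicity was checked by SRB total-protein staining in parallel wells.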

[7] = read-out: Monocyte Chemoattractant Protein-1 (MCP1), CCL2 (gene 6347); assay: BSK_4H_MCP1: BioMAP Diversity Plus: 4H Assay for Monocyte Chemoattractant Protein-1 (MCP1) Biomarker Activity (AID 2283018); settings: primary human endothelial cells (HUVEC); actives raise or lower the signal
Method in brief: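 Human umbilical vein endothelial cells (4H system) dosed with chemical; MCP-1 measured by ELISA 24 h after dosing. Bidirectional curve fitting against DMSO negative control as baseline; parallel SRB total-protein staining tracks overt cytotoxicity.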

[8] = read-out: Human Leukocyte Antigen - DR isotype (HLADR), HLA-DRA (gene 3122); assay: BSK_3C_HLADR: BioMAP Diversity Plus: 3C Assay for Human Leukocyte Antigen - DR isotype (HLADR) Biomarker Activity (AID 2283019); settings: primary human endothelial cells (HUVEC); actives raise or lower the signal
Method in brief: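 Bidirectional fitting against DMSO was applied to the HLA-DR ELISA signal from human umbilical vein endothelial cells, 24 h post-dose. Cytotoxicity came from parallel SRB total-protein staining; 3C proliferation was counted by SRB at 48 h.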

[9] = read-out: Interleukin-8 (IL8), CXCL8 (gene 3576); assay: BSK_3C_IL8: BioMAP Diversity Plus: 3C Assay for Interleukin-8 (IL8) Biomarker Activity (AID 2283020); settings: primary human endothelial cells (HUVEC); actives raise or lower the signal
Method in brief: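 Primary human umbilical vein endothelial cells (3C system) were exposed to test chemical for 24 h, then IL-8 was quantified by ELISA. Responses were fitted bidirectionally against DMSO vehicle as baseline.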

[10] = read-out: Monokine induced gamma interferon (MIG), CXCL9 (gene 4283); assay: BSK_3C_MIG: BioMAP Diversity Plus: 3C Assay for Monokine induced gamma interferon (MIG) Biomarker Activity (AID 2283021); settings: primary human endothelial cells (HUVEC); actives raise or lower the signal;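 on AC50: MIG protein level measured by immunoassay in the treated endothelial cultures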
Method in brief: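 Primary human umbilical vein endothelial cells in the 3C system were exposed to chemical for 24 h, after which MIG was quantified by ELISA. Activity was fitted bidirectionally against DMSO as negative control and baseline.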

Measured: AC50

Sequence of Retinoic acid receptor RXR-alpha (Homo sapiens) (P19793 whole entry, looked up, the tested form may be a part): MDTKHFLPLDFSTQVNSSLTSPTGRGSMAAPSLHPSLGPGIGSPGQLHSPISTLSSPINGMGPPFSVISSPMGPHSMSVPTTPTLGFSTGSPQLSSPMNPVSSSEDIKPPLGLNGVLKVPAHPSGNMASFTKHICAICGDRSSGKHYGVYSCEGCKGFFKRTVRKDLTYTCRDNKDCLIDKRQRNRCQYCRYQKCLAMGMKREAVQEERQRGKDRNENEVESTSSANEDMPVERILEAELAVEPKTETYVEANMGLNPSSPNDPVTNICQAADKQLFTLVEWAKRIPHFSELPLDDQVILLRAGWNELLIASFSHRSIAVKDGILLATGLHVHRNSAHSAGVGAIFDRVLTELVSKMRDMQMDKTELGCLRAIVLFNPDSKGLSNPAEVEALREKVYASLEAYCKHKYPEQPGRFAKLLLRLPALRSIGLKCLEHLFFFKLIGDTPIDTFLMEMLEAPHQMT
Sequence of human Thyroid Receptor alpha (THRa1), THRA (gene 7067) (P10827 whole entry, looked up, the tested form may be a part): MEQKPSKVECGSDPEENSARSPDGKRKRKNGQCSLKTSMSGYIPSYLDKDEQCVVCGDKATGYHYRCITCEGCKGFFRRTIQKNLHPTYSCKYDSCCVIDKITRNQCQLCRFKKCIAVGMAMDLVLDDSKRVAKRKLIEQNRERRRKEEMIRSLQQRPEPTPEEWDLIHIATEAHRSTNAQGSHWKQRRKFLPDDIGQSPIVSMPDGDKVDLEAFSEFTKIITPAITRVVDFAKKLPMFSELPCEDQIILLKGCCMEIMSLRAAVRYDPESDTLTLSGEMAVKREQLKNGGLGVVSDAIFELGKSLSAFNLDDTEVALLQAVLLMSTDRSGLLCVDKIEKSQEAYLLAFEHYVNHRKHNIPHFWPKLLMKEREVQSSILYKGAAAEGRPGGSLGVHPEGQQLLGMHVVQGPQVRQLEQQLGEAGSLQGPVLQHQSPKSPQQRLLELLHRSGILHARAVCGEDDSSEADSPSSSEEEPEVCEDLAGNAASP
Sequence of E-selectin (Homo sapiens) (P16581 whole entry, looked up): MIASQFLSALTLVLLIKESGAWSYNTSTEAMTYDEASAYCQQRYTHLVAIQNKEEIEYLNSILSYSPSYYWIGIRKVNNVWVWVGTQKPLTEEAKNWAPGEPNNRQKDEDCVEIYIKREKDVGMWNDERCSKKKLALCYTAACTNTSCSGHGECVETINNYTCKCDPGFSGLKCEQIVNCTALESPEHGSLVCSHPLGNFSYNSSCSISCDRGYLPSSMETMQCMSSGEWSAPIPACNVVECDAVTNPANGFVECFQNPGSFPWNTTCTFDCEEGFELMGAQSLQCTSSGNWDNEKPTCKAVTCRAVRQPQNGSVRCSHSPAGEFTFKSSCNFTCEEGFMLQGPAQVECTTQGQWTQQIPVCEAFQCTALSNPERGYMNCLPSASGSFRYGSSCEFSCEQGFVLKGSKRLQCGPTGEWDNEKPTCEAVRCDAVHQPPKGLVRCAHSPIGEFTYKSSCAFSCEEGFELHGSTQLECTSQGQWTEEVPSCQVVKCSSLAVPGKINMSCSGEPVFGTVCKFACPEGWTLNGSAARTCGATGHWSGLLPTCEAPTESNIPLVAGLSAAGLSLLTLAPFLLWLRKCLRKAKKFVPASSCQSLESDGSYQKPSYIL
Sequence of human Retinoid X Receptor beta (RXRb), RXRB (gene 6257) (P28702 whole entry, looked up, the tested form may be a part): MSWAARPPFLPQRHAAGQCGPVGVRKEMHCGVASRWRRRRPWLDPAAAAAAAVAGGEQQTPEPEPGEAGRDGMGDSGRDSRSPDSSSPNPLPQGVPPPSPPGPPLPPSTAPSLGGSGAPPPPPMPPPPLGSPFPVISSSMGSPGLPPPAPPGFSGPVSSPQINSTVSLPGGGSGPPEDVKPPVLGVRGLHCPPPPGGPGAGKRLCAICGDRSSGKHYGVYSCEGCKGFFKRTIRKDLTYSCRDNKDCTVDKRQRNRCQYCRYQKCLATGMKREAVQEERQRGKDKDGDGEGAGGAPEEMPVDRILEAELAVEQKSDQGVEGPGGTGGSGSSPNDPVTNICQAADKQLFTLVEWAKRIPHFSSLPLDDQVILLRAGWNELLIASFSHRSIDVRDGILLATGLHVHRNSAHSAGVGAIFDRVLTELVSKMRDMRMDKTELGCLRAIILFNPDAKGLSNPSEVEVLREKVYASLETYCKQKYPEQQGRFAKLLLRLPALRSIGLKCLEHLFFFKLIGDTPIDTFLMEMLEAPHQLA

CCS(=O)(=O)c1cccnc1S(=O)(=O)NC(=O)Nc1nc(OC)cc(OC)n1
inactive: all assays above

O=C(O)C(F)(F)C(F)(F)C(F)(F)C(F)(F)C(F)(F)C(F)(F)C(F)(F)F
active: [2] 57 µM and 37.4 µM and 56.2 µM | [9] 30 µM and 16 µM and 22.5 µM
inactive: [1] | [2] | [4] | [5] | [6] | [7] | [8] | [9] | [10]

Cc1[nH]c(=O)n(C(C)(C)C)c(=O)c1Cl
active: [8] 13.2 µM
not listed: [1] | [2]
inactive: all other assays above

Cc1cc(C)nc(NC(=O)NS(=O)(=O)c2ccccc2C(=O)OC2COC2)n1
not listed: [1]
inactive: all other assays above

CCN(CC)C(=O)SCc1ccc(Cl)cc1
active: [6] 3.72 µM
not listed: [3] | [9]
inactive: all other assays above

O=C(O)COc1ccc(Cl)cc1Cl
not listed: [1] | [3]
inactive: all other assays above

CNC(=O)CSP(=S)(OC)OC
not listed: [1] | [2] | [3]
inactive: all other assays above

COP(=S)(OC)Oc1ccc([N+](=O)[O-])cc1
active: [4] 8.4 µM | [6] 33.8 µM | [8] 17.4 µM | [9] 2.36 µM
inactive: [2] | [5] | [7] | [10]

COc1cc(OC)nc(NC(=O)NS(=O)(=O)c2cc(NC=O)ccc2C(=O)N(C)C)n1
not listed: [2] | [3]
inactive: all other assays above

CNC(=O)/C=C(\C)OP(=O)(OC)OC
not listed: [3]
inactive: all other assays above

CN1CSC(=S)N(C)C1
active: [4] 18.1 µM | [6] 31.2 µM | [8] 19 µM
not listed: [2]
inactive: all other assays above

CCC(C)(C)C(=O)OC1=C(c2ccc(Cl)cc2Cl)C(=O)OC12CCCCC2
inactive: [1] | [3]
active: [4] 19.9 µM | [5] 31 µM | [6] 29.4 µM | [7] 15.1 µM | [8] 11 µM | [9] 30.9 µM | [10] 35.2 µM

CCc1ccc(C(=O)NN(C(=O)c2cc(C)cc(C)c2)C(C)(C)C)cc1
active: [6] 4.84 µM
not listed: [3]
inactive: all other assays above

CC(C)(C)C(O)/C(=C\c1ccc(Cl)cc1Cl)n1cncn1 (configuration not stated)
active: [4] 24 µM | [5] 32.9 µM | [6] 30.9 µM | [7] 22.6 µM | [8] 31.6 µM | [9] 32.2 µM
inactive: [1] | [3] | [10]

CCOc1nc(NC)nc(NC(=O)NS(=O)(=O)c2ccccc2C(=O)OC)n1
not listed: [3]
inactive: all other assays above

CCC(C)Nc1c([N+](=O)[O-])cc(C(C)(C)C)cc1[N+](=O)[O-] (configuration not stated)
inactive: [2] | [5] | [9] | [10]
active: [4] 25.8 µM | [6] 31.3 µM | [7] 20 µM | [8] 20 µM

CCOCN(C(=O)CCl)c1c(C)cccc1CC
active: [4] 15.7 µM | [7] 20 µM | [8] 20 µM
not listed: [1]
inactive: all other assays above

O=C1c2ccccc2C(=O)N1SC(Cl)(Cl)Cl
active: [5] 32 µM
not listed: [3]
inactive: all other assays above

O=C(NC(=O)c1c(F)cccc1F)Nc1ccc(OC(F)(F)C(F)OC(F)(F)F)c(Cl)c1 (configuration not stated)
active: [4] 12.7 µM | [8] 14 µM
not listed: [2]
inactive: all other assays above

CNC(=O)Oc1ccccc1OC(C)C
active: [5] 5.51 µM
not listed: [1] | [2] | [3]
inactive: all other assays above

COP(=S)(OC)Oc1ccc(SC)c(C)c1
active: [5] 5.15 µM
not listed: [3]
inactive: all other assays above

CCCN(CCC)c1c([N+](=O)[O-])cc(C(F)(F)F)cc1[N+](=O)[O-]
active: [7] 24.7 µM
not listed: [1] | [3]
inactive: all other assays above

N#CN
not listed: [1] | [3]
inactive: all other assays above

C[C@H]1[C@H](c2ccc(Cl)cc2)SC(=O)N1C(=O)NC1CCCCC1
active: [6] 20 µM | [7] 8.84 µM | [8] 21.8 µM | [9] 20 µM
not listed: [1]
inactive: all other assays above

CC(C)N(C(=O)COc1nnc(C(F)(F)F)s1)c1ccc(F)cc1
active: [7] 22.4 µM
not listed: [3]
inactive: all other assays above

COP(=O)(OC)OC=C(Cl)Cl
active: [8] 20 µM
inactive: [5] | [6] | [7] | [9] | [10]

O=S1OCC2C(CO1)C1(Cl)C(Cl)=C(Cl)C2(Cl)C1(Cl)Cl (configuration not stated)
active: [4] 34.5 µM | [5] 33.4 µM | [6] 30.3 µM | [7] 26 µM | [8] 30 µM | [9] 32.7 µM | [10] 36 µM
inactive: [1]

COC(=O)c1ccccc1S(=O)(=O)NC(=O)N(C)c1nc(C)nc(OC)n1
not listed: [2]
inactive: all other assays above

[2H]C1([2H])[n+]2ccccc2-c2cccc[n+]2C1([2H])[2H]
not listed: [1] | [3]
inactive: all other assays above
